Our source for the activity change, negative = inhibition values is PubChem BioAssay AID1259341 (Broad Institute, 2017).

Activity calls are given as the source filed them.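 Rule for the calls: active = activity change under -35% in any replicate well, with more than 20 beads read in that well; inactive = the rest.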

The target of this experiment is Caspase recruitment domain-containing protein 9 (Homo sapiens) + E3 ubiquitin-protein ligase TRIM62 (Homo sapiens) (UniProt Q9H257+Q9BVG3). The experiment is described as follows: CARD9/TRIM62 protein interaction inhibitors – cell lysate, HEK293FT lysates, Luminex bead ELISA, primary screen (AID 1259341).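 Note: PE anti-Flag signal of Flag-CARD9 captured by myc-TRIM62 beads.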 The settings on record: PE fluorescence, stronger effect = lower value, concentration not given here.
Caspase recruitment domain-containing protein 9 (Homo sapiens) + E3 ubiquitin-protein ligase TRIM62 (Homo sapiens), sequence (Q9BVG3 whole entry, looked up, the tested form may be a part): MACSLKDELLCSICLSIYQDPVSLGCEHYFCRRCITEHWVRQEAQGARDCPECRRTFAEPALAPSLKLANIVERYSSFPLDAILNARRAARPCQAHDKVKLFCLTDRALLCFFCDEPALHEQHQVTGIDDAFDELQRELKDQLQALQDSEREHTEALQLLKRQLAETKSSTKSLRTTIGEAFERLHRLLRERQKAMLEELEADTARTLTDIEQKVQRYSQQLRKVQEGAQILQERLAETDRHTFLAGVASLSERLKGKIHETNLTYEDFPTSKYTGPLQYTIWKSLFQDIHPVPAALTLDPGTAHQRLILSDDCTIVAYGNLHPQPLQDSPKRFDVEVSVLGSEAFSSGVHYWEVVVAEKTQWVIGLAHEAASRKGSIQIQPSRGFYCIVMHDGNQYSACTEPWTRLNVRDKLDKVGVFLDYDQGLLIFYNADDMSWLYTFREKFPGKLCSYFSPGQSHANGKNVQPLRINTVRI
Caspase recruitment domain-containing protein 9 (Homo sapiens) + E3 ubiquitin-protein ligase TRIM62 (Homo sapiens), sequence (Q9H257 whole entry, looked up, the tested form may be a part): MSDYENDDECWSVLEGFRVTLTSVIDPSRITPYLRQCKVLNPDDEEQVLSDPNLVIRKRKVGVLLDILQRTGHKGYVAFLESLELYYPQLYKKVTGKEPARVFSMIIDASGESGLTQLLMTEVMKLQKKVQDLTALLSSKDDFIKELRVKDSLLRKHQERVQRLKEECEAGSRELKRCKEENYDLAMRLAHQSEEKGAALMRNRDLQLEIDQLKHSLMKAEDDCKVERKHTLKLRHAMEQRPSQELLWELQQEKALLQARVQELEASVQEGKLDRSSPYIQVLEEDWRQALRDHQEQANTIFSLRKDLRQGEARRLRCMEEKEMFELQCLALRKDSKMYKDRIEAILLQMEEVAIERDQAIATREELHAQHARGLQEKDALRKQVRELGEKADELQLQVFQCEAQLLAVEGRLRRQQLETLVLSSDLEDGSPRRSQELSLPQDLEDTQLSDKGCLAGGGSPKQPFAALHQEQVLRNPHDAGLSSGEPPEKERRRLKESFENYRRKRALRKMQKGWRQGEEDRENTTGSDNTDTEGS
Regarding `CCCN1CCc2nc(SCc3nc(-c4ccc(OC)cc4OC)oc3C)[nH]c(=O)c2C1`, the activity change, negative = inhibition is -0.271% (inactive).

`Cc1cc(C(=O)Nc2nc3c(s2)CCc2ccccc2-3)no1`: the activity change, negative = inhibition is 3.92% (inactive).

As to `Cc1nc(C)c(C(=O)Nc2ncc([N+](=O)[O-])s2)o1`, the activity change, negative = inhibition was -6.18% (inactive).

As for `N#Cc1sc2nc(-c3ccccc3)cc(-c3ccco3)c2c1N`, the activity change, negative = inhibition was 2.21% (inactive).

Regarding `NC(=O)C1(N2CCCCC2)CCN(c2ncc(NC(=O)c3cccs3)cc2C(=O)O)CC1`, the activity change, negative = inhibition is -9.12% (inactive).

With `O=C(NCc1cccnc1)c1ccccc1-c1nc(-c2ccccc2)no1`, the activity change, negative = inhibition is -1.01% (inactive).

On to `O=C(O)c1ccccc1/C=N/NC(=O)c1cc(-c2ccco2)nc2ccccc12`, for which the activity change, negative = inhibition was -9.37% (inactive).

For the compound `O=C(Nc1ccc2oc(-c3ccncc3)nc2c1)c1ccc2c(c1)OCO2`, the activity change, negative = inhibition was -8.29% (inactive).

Regarding `CC(C(=O)N1CCCC1)N1CCN(c2ccccc2O)CC1` (stereo unspecified), the activity change, negative = inhibition was 5.92% (inactive).

With `C=CC(=O)N1CCCC2(CCN(CCN3CCCC3)C2=O)C1` (stereo unspecified), the activity change, negative = inhibition is -70.2% (active).

Consider `CN(C)C(CN=C1NS(=O)(=O)c2ccccc21)c1ccco1` (stereo unspecified), for which the activity change, negative = inhibition was -0.48% (inactive).

For `Cc1noc(C)c1S(=O)(=O)Nc1ccc2c(c1)C(=O)N([C@H](C)CO)C[C@H](C)[C@@H](CN(C)CC1CCCCC1)OCCCC[C@H](C)O2`, the activity change, negative = inhibition was 7.9% (inactive).

As for `Cc1occc1C(=O)NCc1cccc(CNC(=O)c2ccoc2C)c1`, the activity change, negative = inhibition is 3.25% (inactive).

On to `c1cn(CCc2noc(C3CCCC3)n2)c(-c2cc3n(n2)CCCNC3)n1`, for which the activity change, negative = inhibition was -12.3% (inactive).

Turning to `CN(Cc1ccco1)S(=O)(=O)c1nnc(NC(=O)c2ccccc2)s1`, the activity change, negative = inhibition was 13.7% (inactive).

Regarding `CCC1c2ccc(C)n2CCN1C(=O)Nc1ccccc1C(=O)OC` (stereo unspecified), the activity change, negative = inhibition was 22.8% (inactive).

As to `O=S(=O)(Nc1nc2ccc(S(=O)(=O)N3CCCCC3)cc2s1)c1ccccc1`, the activity change, negative = inhibition was -0.733% (inactive).

With `CC(=O)Nc1ccc(Nc2nc(-c3nnc(-c4cccc(C)c4)o3)nc3ccccc23)cc1`, the activity change, negative = inhibition was -1.95% (inactive).

In the case of `O=C(NCc1ccco1)c1ccc(S(=O)(=O)N2CCOCC2)cc1`, the activity change, negative = inhibition is 19.9% (inactive).

`O=C(Cn1c(=O)cc(C(=O)N2CCc3ccccc3C2)c2ccccc21)NCc1ccc2c(c1)OCO2`: the activity change, negative = inhibition is -5.84% (inactive).

Take `Cc1ccc(-c2cc(C(=O)Nc3ccccn3)c3ccccc3n2)o1`: the activity change, negative = inhibition was -4.7% (inactive).

Consider `O=S(=O)(c1ccc2nc(-c3ccco3)c(-c3ccco3)nc2c1)N1CCOCC1`, for which the activity change, negative = inhibition is -5.03% (inactive).

Turning to `C[C@H](CO)N1C[C@H](C)[C@@H](CN(C)C(=O)C2CCCCC2)OCCCC[C@H](C)Oc2ccc(NS(=O)(=O)c3ccccc3)cc2C1=O`, the activity change, negative = inhibition is 6.21% (inactive).

On to `C[C@H](CO)N1C[C@H](C)[C@@H](CN(C)CC2CCCCC2)OCCCC[C@H](C)Oc2ccc(NS(C)(=O)=O)cc2C1=O`, for which the activity change, negative = inhibition was -25.8% (inactive).

Take `NC(=O)C1(N2CCCCC2)CCN(c2ccc(NC(=O)c3ccccc3F)cc2C(=O)O)CC1`: the activity change, negative = inhibition was -30% (inactive).

As for `O=c1oc(-c2ccccc2)nc2sc3c(c12)CCC3`, the activity change, negative = inhibition was 0.684% (inactive).

As to `Cc1oc(CSCc2cc(C(=O)O)c(C)o2)cc1C(=O)O`, the activity change, negative = inhibition is 1.21% (inactive).

In the case of `O=c1oc(/C=C/c2ccc([N+](=O)[O-])s2)nc2ccccc12`, the activity change, negative = inhibition was -7% (inactive).

As for `COc1ccc(F)c(CN2C[C@H]3CC[C@@H]2CN(Cc2cscn2)C3)c1`, the activity change, negative = inhibition was -3.76% (inactive).

In the case of `COc1ccc(S(=O)(=O)N2CCOCC2)cc1NC(=O)c1cccc(-n2cccc2)c1`, the activity change, negative = inhibition was -8.72% (inactive).

`O=C(Nc1ccc2c(c1)nc1n2CCN(C2CCCCC2)C1)c1ccco1`: the activity change, negative = inhibition was -2.69% (inactive).

For the compound `COc1ccc(S(=O)(=O)Nc2ccc3c(c2)C(=O)N([C@H](C)CO)C[C@H](C)[C@@H](CN(C)C(=O)C2CCCCC2)OCCCC[C@H](C)O3)cc1`, the activity change, negative = inhibition is -4.07% (inactive).

For the compound `CC(=O)Nc1ccc2nc3c(=O)n(C)c(=O)n(C)c3nc2c1`, the activity change, negative = inhibition is 3.76% (inactive).

As for `CCCN1CCCn2nc(CNC(=O)[C@H]3CC[C@@H](N)C3)cc2C1`, the activity change, negative = inhibition was -7.32% (inactive).

On to `Cn1nnnc1SCCNCc1ccc(-c2cccc(C(F)(F)F)c2)o1`, for which the activity change, negative = inhibition was -0.39% (inactive).

With `C[C@H](CO)N1C[C@H](C)[C@@H](CN(C)C(=O)C2CCCCC2)OCCCC[C@H](C)Oc2ccc(NS(C)(=O)=O)cc2C1=O`, the activity change, negative = inhibition is 9.86% (inactive).
